Experimental data taken from PubChem BioAssay (EPA / NIEHS).
Results filed as inconclusive are left out. Active and inactive are the calls of the source. How the source made its calls: active means hit-call score of the fitted dose curve at least 0.9, where 1 is the maximum; inconclusive means response in the unintended direction; inactive means score below 0.9.

Assay: ATG_M_32_TRANS: Attagene TRANS-FACTORIAL HepG2 Assay for M32 Transcription Factor (Internal Marker) (AID 2282984)
Settings: HepG2 Attagene TRANS M32 internal marker reporter
Protocol: ATG_TRANS is a cell-based, multiplexed-readout assay that uses HepG2, a human liver cell line, with measurements taken at 24 hours after chemical dosing in a 24-well plate.ATG_M_32_TRANS is one of 30 assay component(s) measured or calculated from the ATG_TRANS assay. It is designed to make measurements of mRNA induction, a form of inducible reporter, as detected with fluorescence intensity signals by Reverse transcription polymerase chain reaction (RT-PCR) and Capillary electrophoresis technology.Data from the assay component ATG_M_32_TRANS was analyzed into 1 assay endpoint. This assay endpoint, ATG_M_32_TRANS, was analyzed in the positive analysis fitting direction relative to DMSO as the negative control and baseline of activity. Using a type of inducible reporter, measures of mRNA for gain-of-signal activity can be used to understand the background control at the transcription factor-level as they relate to the gene . Furthermore, this assay endpoint can be referred to as a secondary readout, because this assay has produced multiple assay endpoints where this one serves a background control function. To generalize the intended target to other relatable targets, this assay endpoint is annotated to the background measurement intended target family, where the subfamily is internal marker.
Human liver HepG2 cells are transiently transfected with multiple reporter transcription units (MRTUs) in 6-well plates using FuGene 6 reagent (Roche; 3 ml FuGene/1 mg DNA). The MRTU constructs are regulated by a cis-regulating element (promoter). […] A major difference between the CIS and TRANS system is that in CIS activities of endogenous TFs are measured, whereas the TRANS assay evaluates changes in activities of exogenous, chimeric NR-Gal4 proteins. […] At the end of 24 hour incubation, total RNA was isolated using TriZol reagent (Invitrogen). The isolated RNA is then reverse-transcribed using oligo(dT) primer and Mo-MLV reverse transcriptase (Invitrogen) with DNAse I (Ambion) treatment for 30 min. The one-tenth of the produced cDNA was amplified by PCR using Taq DNA polymerase (Invitrogen) and two reporter sequence-specific primers. The PCR products were fluorescently labeled by primer extension with 6-arboxyfluorescein (6-FAM) 5'-labeled reporter sequence-specific primer (2 min at 95 C, 20 s at 68 C and 10 min at 72 C) and these products were digested with 5U of HpaI (New England Biolabs) for 2h at 37 C. The fragments were purified using Qiaquick PCR columns (Qiagen), analyzed on an ABI 3130xL genetic analyzer (Applied Biosystems) with peak positions identified by using a set of X-rhodamine (ROX)-labeled MapMarker1000 molecular weight standards (BioVentures). The raw capillary electrophoresis data was processed using Attagraph software (Attagene).

outcome, inactive:
CCCCCCCCC(=O)OCC
CO[Si](OC)(OC)c1ccccc1
OCCNCc1ccccc1
C#CC1(O)CC[C@H]2[C@@H]3CCC4=CCCC[C@@H]4[C@H]3CC[C@@]21C (stereo not given in full)
C=CC(C)(C)C
CCCCCCCCCCc1ccccc1
C=C(C)CCO
O=S(=O)(O)c1ccc2cc(O)c(S(=O)(=O)O)cc2c1
O=C(Oc1ccccc1)c1ccc2ccccc2c1O
COC(=O)/C=C/C(C)=C\C=C\C(C)=C\C=C\C=C(C)\C=C\C=C(C)\C=C\C(=O)O
Clc1nc2ccccc2s1
O=C(C=Cc1ccccc1)OCc1ccccc1
CC=CC(F)(F)C(F)(F)C(F)(F)F
[Cl][Nd]([Cl])[Cl]
C=CC(=O)OCCC(=O)O
CCOC(=O)[C@H](C)O
O=S(=O)(O)c1cc(S(=O)(=O)O)c2ccc3c(S(=O)(=O)O)cc(S(=O)(=O)O)c4ccc1c2c43
Nc1ncn([C@@H]2O[C@H](CO)[C@@H](O)[C@H]2O)c(=O)n1
ON(Cc1ccccc1)Cc1ccccc1
C[Si](C)(CCCN)O[Si](C)(C)CCCN
CCCC(=O)OCc1ccccc1
O=C(O)CCCCCCCCCC(=O)O
C=CCCCCCCCCC(=O)OCCCC
O=C1C=CC(=O)O1
C[Si](C)O[Si](C)(C)O[Si](C)(C)O[Si](C)C
CC(=O)Oc1ccc(C)cc1
COc1cc(C)ccc1C(C)C
CCCCCCOC(=O)C(C)CC (stereo not given)
N#[N+]c1ccc2c(S(=O)(=O)[O-])cccc2c1O
N#CCc1ccc(Cl)cc1Cl
Cc1cc(=O)n(-c2ccccc2)n1C
N=c1ccn2c(n1)O[C@H]1[C@H](O)[C@@H](CO)O[C@H]12
CC1=CC[C@H](C(C)C)C=C1
COc1ccc(C(Cl)=C(c2ccc(OC)cc2)c2ccc(OC)cc2)cc1
O=C(c1ccccc1)C1CCC1
O=C(Nc1cccc(C(F)(F)F)c1)c1cc(Br)cc(Br)c1O
O=C(C(Cl)Cl)N1CCOC12CCCCC2
C(=CC=Nc1ccccc1)C=CNc1ccccc1
Cc1ccc2c(c1)C(=O)c1ccccc1C2=O
OCCCS
